Pf growth 96h = Primary qHTS for delayed death inhibitors of the malarial parasite plastid, 96 hour incubation. P. falciparum luciferase reporter growth, 96 h. Potency, µM (doses to about 28.7 µM), actives largely listed as inhibitors. 320,000 compounds, 6.9% hits. AID 504834, 2011
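Parasite growth measured via integrated firefly luciferase reporter in P. falciparum. Infected erythrocytes at 2% hematocrit, 0.05% parasitemia final were treated 96 hours at 37 C under 5% CO2, and luminescence was read.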
Sm TGR inh = qHTS Assay for the Inhibitors of Schistosoma Mansoni Peroxiredoxins | Potency, µM (doses to about 114 µM), usual class: inhibitors | purified TGR, DTNB reduction, TNB absorbance 405 nm | 360,000 compounds, 3% hits; also: nearly all actives have a fitted effect of over 60% in size
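Kinetic colorimetric format: TGR-catalysed, NADPH-driven DTNB reduction monitored via TNB absorbance. Enzyme dispensed at 20 nM; compound exposure 15 min at room temperature before reaction start.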
SARS PLP yeast = qHTS of Yeast-based Assay for SARS-CoV PLP; S. cerevisiae expressing SARS-CoV PLpro, growth rescue; Potency, µM (series often up to 32.9 µM), most hits filed as activators; 330,000 compounds, 0.19% hits; calls by dose curve; also: nearly all actives have a fitted effect of over 55% in size
Pf growth 48h = Primary qHTS for delayed death inhibitors of the malarial parasite plastid, 48 hour incubation; P. falciparum luciferase growth in erythrocytes, 48 h; Potency, µM (doses to about 28.7 µM), hits mostly inhibitors; 310,000 compounds, 5.9% hits; AID 504832, 2011
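Here the parasites carry a stable luciferase gene and grow inside erythrocytes in Albumax-based RPMI medium with compound for one erythrocytic cycle. Activity is scored as loss of luminescent signal.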
Numbers stand for hits; – = inactive; ? = inconclusive; · = no result shown; [ ] = another dose, or the depositor's remark. Only some compounds are listed: those with a hit (about 12% of all), similar ones and a draw of the others. Unless noted, calls follow the shape of the dose curve; as a rule, active = well fitted curve in the direction sought with a large enough effect; inconclusive = small, poorly fitted or top-dose-only effect, or another doubt; inactive = no such curve, though single readings can be large; an effect the other way counts as inactive or inconclusive.

SMILES | Pf growth 96h | Sm TGR inh | SARS PLP yeast | Pf growth 48h
Cc1ccc(-c2onc(C)c2C)cc1S(=O)(=O)N1CC(C)Oc2ccccc21 (centres undefined) | – | – | – | 14.7µM
CCOC(=O)c1c(NC(=O)C(=O)N/N=C/c2ccccc2O)sc2c1CCCCC2 | 0.928µM | – | ? | 0.657µM
COc1ccc(-c2nn(-c3ccccc3)cc2C(=O)N/N=C/c2ccc([N+](=O)[O-])o2)cc1 | – | · | – | 2.6µM
COc1ccc(Cl)cc1NC(=O)CCNS(=O)(=O)c1cccc2nonc12 | 10µM | – | – | –
Cc1ccc(S(=O)(=O)c2cn(C)c3cc(N4CCOCC4)c(F)cc3c2=O)cc1 | – | – | – | –
CCc1nc2ccccc2n1Cc1ccc(F)cc1 | – | – | – | –
O=C(Nc1ccc2nc(SCC(=O)N3CCc4ccccc43)sc2c1)c1ccc(F)cc1 | · | – | · | ·
CCc1cccc(NC(=O)Cn2c(-c3ccc(F)cc3)cc(C(C)=O)c2C)c1 | · | – | · | ·
C=Cc1ccc(Cn2c(=O)n(-c3cccc(C)c3)c(=O)c3c2c2cc(C)ccc2n3C)cc1 | · | – | · | ·
CC(C(=O)Nc1ccc(F)c(Cl)c1)N1Cc2ccccc2C1=O (centres undefined) | · | – | · | ·
Cc1cc(C)nc(-n2nc(C)cc2Nc2ccccc2)n1 | · | – | – | 8.3µM
Cc1nc2c(c(=O)n1Cc1ccccc1Cl)c1nc3ccccc3nc1n2Cc1ccco1 | ? | 2.82µM | – | ?
O=C(C1CC1)N1CCc2cc(Br)cc(S(=O)(=O)N3CCN(c4ccccc4)CC3)c21 | · | – | · | ·
Cc1c(Cl)c([N+](=O)[O-])nn1CCCC(=O)Nc1ccc(Cl)cc1Cl | 12µM | – | – | –
CCOc1ccc(NC(=O)C2CC(=O)N(c3ccc(C(C)C)cc3)C2)cc1 (centres undefined) | · | – | · | ·
CCSc1nnc(N2C(=O)C(O)=C(C(=O)c3ccco3)C2c2cccc(OC)c2)s1 (centres undefined) | ? | ? | – | –
c1ccc2[nH]c(CN3CCN(c4ncnc5c4oc4ccccc45)CC3)nc2c1 | – | – | – | ?
COc1cccc(NC(=O)CN(C)C(=O)c2cccnc2Nc2cccc(C(F)(F)F)c2)c1 | ? | – | – | 9.3µM
Cc1csc(NC(=O)C2CC(=O)N(Cc3ccco3)C2)n1 (centres undefined) | – | 44.7µM | – | –
CCOC(=O)C1CCN(S(=O)(=O)c2cc(Br)cc3c2N(C(=O)C2CC2)CC3)CC1 | – | – | – | 8.3µM
COc1ccc(-c2c3c(=O)n(C)c(=O)n(C)c3c3n2-c2ccccc2NC3c2ccc(O)cc2O)cc1 (centres undefined) | · | – | · | ·
Cc1ccccc1-c1cc(C(=O)NCc2cccc(C(F)(F)F)c2)n(CC2CC(c3cccnc3)=NO2)n1 (centres undefined) | · | · | – | ·
COc1cccc(C2CC(=O)N(c3ccc(F)cc3)C3=C2C(=O)OC3)c1OC (centres undefined) | · | – | · | ·
COc1ccc(COc2cc(-c3cccc(OC)c3)nc3ccc(NC(C)=O)cc23)cc1 | – | – | – | –
COc1ccc(NC(=O)c2cccc(OC(=S)N3CCOCC3)c2)cc1 | – | – | – | ?
SMILES | Pf growth 96h | Sm TGR inh | SARS PLP yeast | Pf growth 48h
O=C(Nc1ccccc1C(F)(F)F)N1CCC2(CC1)Oc1ccccc1C(=O)N2Cc1ccccc1F | · | – | · | ·
CCN(c1ccccc1)S(=O)(=O)c1cccc(C(=O)Nc2ccc(C)cn2)c1 | 9.3µM | – | – | 8.3µM
CCN1CCN(c2ncnc3c2cnn3-c2ccc(C)c(Cl)c2)CC1 | · | – | · | ·
CC1CCCCN1C(=O)CSc1nnc2c(n1)[nH]c1ccccc12 (centres undefined) | 12µM | – | – | 1.7µM
COc1cccc(C2CCCN2Cc2nc(-c3cnccn3)no2)c1 (centres undefined) | – | ? | – | 13µM
COc1ccc([C@@H]2[C@@H]3C(=O)N(C(C)(C)C)C(=O)[C@@H]3[C@]3(CC(C)C)C(=O)N(c4cccc(Br)c4)C(=O)N23)cc1 | 3.7µM | – | – | ?
Cc1ccc(S(=O)(=O)Nc2cc(C(F)(F)F)ccc2N2CCOCC2)c(C)c1 | 11.7µM | – | – | ?
COc1ccc(CCN2CCC(Nc3nc4ccccc4n3Cc3ccc(F)cc3)CC2)cc1 | 0.74µM | – | – | 0.52µM
COc1ccc(NC(=O)C2=C(C)Nc3ncnn3C2c2sccc2C)cc1 (centres undefined) | · | – | · | ·
COc1cccc(N2C(=O)CN(Cc3cc(OC)c(OC)c(OC)c3)C2=S)c1 | – | – | – | 0.33µM
COc1cc(-c2nnc3sc(Cc4ccccc4)nn23)cc(OC)c1OC | 6.57µM | – | – | ?
CC(=O)NC(c1cccs1)c1cc([N+](=O)[O-])c2cccnc2c1O (centres undefined) | ? | – | ? | ?
O=[N+]([O-])c1c(NCCO)cc(N2CCCCC2)c2nonc12 | – | – | – | ?
COCCn1c(C)cc(/C=N/NC(=O)c2cc3ccccc3cc2O)c1C | 9.28µM | – | – | 3.7µM
CCCCN(CCCC)S(=O)(=O)c1ccc(NC(=O)c2cccs2)cc1 | 0.41µM | – | – | ·
Cc1cccc(CN2CCN(Cc3ccc(Cl)cc3)CC2)c1 | ? | – | – | ·
O=C(O)CCc1ccc(-c2ccc(Br)cc2)n1-c1cccc(O)c1 | – | 32µM | – | –
Cc1occc1-c1nnc(SCC(=O)c2c[nH]c3ccccc23)n1C | – | 18µM | – | ?
COC(=O)c1cc(NC(=O)CN(c2ccccc2OC)S(=O)(=O)c2ccccc2)ccc1Cl | – | – | – | 10.4µM
COc1ccc(NC(=O)c2cc(-c3ccccc3)nc3c2cnn3C(C)C)c(OC)c1 | ? | – | – | 12µM
CCCCC(C(=O)NC1CCCC1)N(C(=O)c1snc(C(N)=O)c1N)c1ccc(F)cc1 (centres undefined) | 5.9µM | – | – | ?
O=C(O)c1c(NC(=O)N2CCOCC2)sc2c1CCCC2 | – | – | – | –[0.00184 µM]
S=C(NCc1cccnc1)Nc1cccc(Cl)c1 | ? | 32µM | – | ?
CCOc1ccc2nc(NC(=O)C3CCN(C(=O)c4ccco4)CC3)sc2c1 | – | – | – | –
CCOC(=O)c1ccc(NC2c3ccccc3C(=O)N2c2ccc(C)cn2)cc1 (centres undefined) | 12µM | – | – | ·
SMILES | Pf growth 96h | Sm TGR inh | SARS PLP yeast | Pf growth 48h
O=C(CSc1nc2ccccc2[nH]1)c1c[nH]c2ccccc12 | – | · | – | –
COC(=O)c1sc(N)c(C(=O)OC)c1Cn1ncc(Cl)c(Cl)c1=O | 8.3µM | 0.32µM | – | 13µM
CC(C)(C)C(=O)N1CCN(c2ncnc3scc(-c4ccccc4)c23)CC1 | 13µM | – | – | ·
CCC(=O)N1CCN(c2ccccc2NC(=O)c2ccc(-c3cccc([N+](=O)[O-])c3)o2)CC1 | – | – | – | 8.3µM
O=C(NCc1ccccc1Cl)C1CCN(S(=O)(=O)c2ccc(N3CCCC3=O)cc2)CC1 | 9.28µM | – | – | ?
O=C(Nc1cccc(Cl)c1Cl)Nn1cnnc1 | – | – | – | –
C[C@@H]1CC=C[C@H]2[C@H]1C(=O)N(Cc1ccccc1)[C@H]2c1ccc(/C=C/c2ccccc2)cc1F | ? | – | – | 10.4µM
CCOc1ccc(Br)cc1C1C(C(=O)Nc2ccccc2OC)=C(C)Nc2nnnn21 (centres undefined) | · | – | · | ·
CCC(=O)Nc1cccc(NC(=O)CSc2nc3c(c(=O)n(C)c(=O)n3C)n2C)c1 | – | – | – | –
O=C(c1ccccc1)[C@@H]1[C@@H](C(=O)c2ccc(F)cc2)[C@@]2(C(=O)Nc3ccccc32)[C@H]2c3ccccc3C=CN12 | ? | ? | – | 15µM
CCCS(=O)(=O)n1nc(-c2ccc(OC)cc2OC)cc1N | ? | – | – | –
COc1ccc(C)cc1Cn1c(S(C)(=O)=O)nc2ccccc21 | · | 40µM | – | ?
Cc1cc(Br)cc(/C=N/NC(=O)c2ccc3c(c2)OCO3)c1O | 13.1µM | – | – | 13.1µM

From PubChem BioAssay
